Results published in PubChem BioAssay.
A number with no mark means an inactive call. For some assays here: Results with a measured potency or affinity are listed apart. Active and inactive are the calls of the source. Unless noted, no rule for the calls is given here.

Key:
[1] = antimalarial activity against Dd2 strain (AID 2302;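 active = growth inhibition above 50% at the single 2 µM test dose, taken to imply half-maximal potency below 2 µM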;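 also: 0% = DMSO untreated growth and 100% = chloroquine plus artemisinin killed control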); details: P. falciparum Dd2 in RBCs, LDH growth readout, 72 h; at 2 µM; active compounds read high
[2] = HepG2 cytotoxicity, primary screen, cytotoxicity control for P. falciparum antimalarial project, cell-based, ATP luminescence (AID 2303;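 active = inhibition above 50%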;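 also: 0% = DMSO wells and 100% = digitonin-killed cells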); details: HepG2 viability, 24-48 h, at 10 µM, active compounds read high
[3] = target: L-lactate dehydrogenase (Plasmodium falciparum (isolate CDC / Honduras)) (UniProt Q27743); experiment: PfLDH activity inhibition – cell lysate, 3D7 strain, counter-screen for P. falciparum growth inhibition project (AID 2304);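 also: 0% = vehicle and 100% = reference inhibitor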; details: P. falciparum 3D7 crude extract, LDH APAD/NBT absorbance; at 2 µM; active compounds read high
[4] = inhibition of 3D7 malaria parasite growth – strain 3D7 (AID 2306);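 also: 0% = DMSO wells and 100% = chloroquine plus artemisinin control wells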; details: P. falciparum 3D7 erythrocytic growth, LDH absorbance, 72 h; at 2 µM; active compounds read high
[5] = target: Calcium-dependent protein kinase 1 (Plasmodium falciparum (isolate 3D7)) (UniProt P62344); experiment: PfCDPK1 kinase inhibitors, biochemical, TCAMS library (AID 1159585; cut-off not given, nearly all actives have IC50 up to about 0.98 µM;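 also: inhibitors leave more ATP so luminescence rises with inhibition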); details: recombinant PfCDPK1, Kinase-Glo ATP depletion luminescence
[6] = target: Plasmodium falciparum protein kinase 6 (PK6, PF3D7_1337100) (UniProt Q8IDW1); experiment: PfPK6 kinase inhibitors, biochemical, TCAMS library (AID 1159586); details: recombinant PfPK6, Kinase-Glo ATP depletion luminescence
[7] = target: Protein kinase 7 (PK7), Plasmodium falciparum 3D7 (PF3D7_0213400) (UniProt Q7YTF7); experiment: inhibition of Plasmodium PK7 catalytic activity – biochemical, TCAMS antimalarial set, Kinase-Glo luminescence (AID 1159587); details: recombinant PfPK7, Kinase-Glo ATP depletion luminescence
[8] = target: Calcium-dependent protein kinase 4 (Plasmodium falciparum (isolate 3D7)) (UniProt Q8IBS5); experiment: PfCDPK4 kinase inhibitors, biochemical, TCAMS library (AID 1159588; cut-off not given, nearly all actives have IC50 up to about 0.91 µM); details: recombinant PfCDPK4, Kinase-Glo ATP depletion luminescence
Calcium-dependent protein kinase 4 (Plasmodium falciparum (isolate 3D7)), sequence (Q8IBS5 whole entry, looked up): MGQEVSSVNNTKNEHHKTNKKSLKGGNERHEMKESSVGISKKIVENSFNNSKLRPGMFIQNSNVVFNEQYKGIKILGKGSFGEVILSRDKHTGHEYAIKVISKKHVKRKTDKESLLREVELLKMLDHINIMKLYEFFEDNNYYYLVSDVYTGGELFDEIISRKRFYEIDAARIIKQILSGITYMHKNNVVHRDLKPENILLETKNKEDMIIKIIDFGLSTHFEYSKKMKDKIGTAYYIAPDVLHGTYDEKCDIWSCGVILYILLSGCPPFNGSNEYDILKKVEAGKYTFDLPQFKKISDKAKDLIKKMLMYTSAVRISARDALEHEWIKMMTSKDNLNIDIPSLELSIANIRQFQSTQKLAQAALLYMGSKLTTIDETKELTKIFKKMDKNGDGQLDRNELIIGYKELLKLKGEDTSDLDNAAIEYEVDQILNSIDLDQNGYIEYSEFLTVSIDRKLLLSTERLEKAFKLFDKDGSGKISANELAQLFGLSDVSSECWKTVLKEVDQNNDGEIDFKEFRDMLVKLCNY

Plasmodium falciparum protein kinase 6 (PK6, PF3D7_1337100), sequence (Q8IDW1 1-305): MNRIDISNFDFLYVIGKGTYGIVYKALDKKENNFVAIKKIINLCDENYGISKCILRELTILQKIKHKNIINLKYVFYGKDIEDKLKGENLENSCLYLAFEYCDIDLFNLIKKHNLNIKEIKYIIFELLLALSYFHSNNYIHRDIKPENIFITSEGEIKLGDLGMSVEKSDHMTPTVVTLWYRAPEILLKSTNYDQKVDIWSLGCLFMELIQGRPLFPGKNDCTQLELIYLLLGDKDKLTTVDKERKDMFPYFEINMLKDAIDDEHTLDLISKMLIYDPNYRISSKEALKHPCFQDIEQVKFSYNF
Calcium-dependent protein kinase 1 (Plasmodium falciparum (isolate 3D7)), sequence (P62344 whole entry, looked up): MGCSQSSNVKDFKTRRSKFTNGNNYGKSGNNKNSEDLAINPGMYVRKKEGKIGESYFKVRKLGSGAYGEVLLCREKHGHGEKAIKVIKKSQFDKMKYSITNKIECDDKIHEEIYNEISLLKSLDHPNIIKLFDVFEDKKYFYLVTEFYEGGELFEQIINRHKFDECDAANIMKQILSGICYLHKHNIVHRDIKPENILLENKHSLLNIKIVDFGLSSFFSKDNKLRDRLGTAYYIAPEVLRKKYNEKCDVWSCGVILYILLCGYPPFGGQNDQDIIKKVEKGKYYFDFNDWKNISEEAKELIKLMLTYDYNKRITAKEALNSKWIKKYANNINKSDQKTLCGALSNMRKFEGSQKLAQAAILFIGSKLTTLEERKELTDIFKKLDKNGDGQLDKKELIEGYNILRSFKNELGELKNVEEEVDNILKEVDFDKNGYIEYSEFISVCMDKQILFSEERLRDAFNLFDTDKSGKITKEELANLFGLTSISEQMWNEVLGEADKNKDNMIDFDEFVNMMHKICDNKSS
L-lactate dehydrogenase (Plasmodium falciparum (isolate CDC / Honduras)), sequence (Q27743 whole entry, looked up): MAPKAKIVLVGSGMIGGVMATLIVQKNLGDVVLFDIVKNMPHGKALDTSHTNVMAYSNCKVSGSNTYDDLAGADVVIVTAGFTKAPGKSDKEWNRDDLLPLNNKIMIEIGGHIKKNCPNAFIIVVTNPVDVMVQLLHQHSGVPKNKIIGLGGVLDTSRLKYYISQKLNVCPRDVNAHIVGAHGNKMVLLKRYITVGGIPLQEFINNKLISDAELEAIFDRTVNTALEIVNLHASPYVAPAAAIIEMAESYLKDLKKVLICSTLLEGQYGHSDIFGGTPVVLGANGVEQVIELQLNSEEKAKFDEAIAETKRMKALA
Protein kinase 7 (PK7), Plasmodium falciparum 3D7 (PF3D7_0213400), sequence (Q7YTF7 1-343): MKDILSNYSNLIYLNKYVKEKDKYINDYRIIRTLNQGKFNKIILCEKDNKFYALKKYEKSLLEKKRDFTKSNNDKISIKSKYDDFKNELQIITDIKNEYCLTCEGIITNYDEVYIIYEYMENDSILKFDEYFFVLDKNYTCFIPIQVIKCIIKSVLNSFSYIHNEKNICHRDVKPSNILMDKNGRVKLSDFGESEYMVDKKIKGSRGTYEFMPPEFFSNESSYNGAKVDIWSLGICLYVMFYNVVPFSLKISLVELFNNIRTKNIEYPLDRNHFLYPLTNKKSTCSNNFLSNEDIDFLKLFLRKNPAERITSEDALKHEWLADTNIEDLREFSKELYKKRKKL

| Compound | growth inhibition [1] | inhibition [2] | inhibition [3] [%] | growth inhibition [4] | outcome [5] | outcome [6] | outcome [7] | outcome [8] |
| --- | --- | --- | --- | --- | --- | --- | --- | --- |
| CCCC(CNCc1cccc(C)c1)CNc1cc(=O)c2ccccc2[nH]1 (stereo not given) | 89% (active) | -2% | -7 | 99% (active) | inactive | inactive | inactive | inactive |
| CN1CCN(CC(=O)Nc2cccc(-c3cccc(-c4nc5ccc(F)cc5[nH]4)c3)c2)CC1 | 98% (active) | 16% | 6 | 100% (active) | inactive | inactive | inactive | inactive |
| COCCN1CCC(CNCC(C)(C)c2nc(-c3ccc(Cl)c(O)c3)c(-c3ccncc3)[nH]2)CC1 | 2% | -15% | -1 | 102% (active) | inactive | inactive | inactive | inactive |
| CC(C)c1cc(C(=O)N[C@@H](Cc2ccccc2)[C@H](O)CNC2CCCCC2)cc(N2CCCC2=O)c1 | 98% (active) | -11% | 5 | 101% (active) | inactive | inactive | inactive | inactive |
| COc1ccccc1CCN(C)CCN1CCC(NC(=O)c2ccc(-c3ccc(C(F)(F)F)cc3)cc2)CC1 | 15% | 46% | -2 | 92% (active) | inactive | inactive | inactive | inactive |
| C=CCNc1cc(-c2ccccn2)nc(-c2ccccn2)n1 | 79% (active) | 78% (active) | -2 | 94% (active) | inactive | inactive | inactive | inactive |
| COc1cc(NC(=O)/C=C/c2cc(F)cc(F)c2F)cc(OCCN2CCC(O)(c3ccccc3)CC2)c1 | 82% (active) | 54% (active) | 6 | 103% (active) | inactive | inactive | inactive | inactive |
| COC(=O)/C=C/c1ccc(CCC(C)NCC(O)c2cccc(Cl)c2)cc1 (stereo not given) | 77% (active) | 5% | 4 | 94% (active) | inactive | inactive | inactive | inactive |
| NC(N)=Nc1nc(-c2cc(NC(=O)C(F)(F)F)cc([N+](=O)[O-])c2)cs1 | 51% (active) | 7% | 5 | 98% (active) | inactive | inactive | inactive | inactive |
| CCc1c(C)c2ccc3c(c2oc1=O)CN(CCc1ccc(F)cc1)CO3 | 85% (active) | 0% | -2 | 94% (active) | inactive | inactive | inactive | inactive |
| COc1ccc2nccc(N3CCN(CCNCc4ccc5c(n4)NC(=O)CS5)CC3)c2c1 | 23% | 18% | -2 | 97% (active) | inactive | inactive | inactive | inactive |
| COc1cccc2c(NN=Cc3ccc([N+](=O)[O-])cc3)ccnc12 | 16% | 25% | -3 | 92% (active) | inactive | inactive | inactive | inactive |
| CC(=O)c1ccc(Nc2c(C(N)=O)cnc3cc(-c4c(C)noc4C)ccc23)cc1 | 44% | -3% | 3 | 99% (active) | inactive | inactive | inactive | inactive |
| Cc1c(C(=O)N2CCCC(C(F)(F)F)C2)sc2cccc(F)c12 (stereo not given) | 89% (active) | -4% | 1 | 99% (active) | inactive | inactive | inactive | inactive |
| COc1ccc(CCNC(=O)c2cc(C)ccc2O)cc1-c1ccc(C(C)(C)C)cc1 | 94% (active) | 1% | -6 | 97% (active) | inactive | inactive | inactive | inactive |
| CCOC(=O)c1[nH]c(-c2cc(Cl)nc(Cl)c2)nc1NC(=S)NCc1ccc(NS(C)(=O)=O)cc1 | 98% (active) | -1% | -1 | 100% (active) | inactive | inactive | inactive | inactive |
| Cc1cc(Br)c(OCCCON2C(N)=NC(N)=NC2(C)C)c(Br)c1 | 97% (active) | 62% (active) | -3 | 95% (active) | inactive | inactive | inactive | inactive |
| O=C(Nc1nccs1)c1cn(-c2ccccc2)nc1-c1ccc(Cl)s1 | 18% | 9% | 0 | 96% (active) | inactive | inactive | inactive | inactive |
| O=C(/C=C/c1ccccc1)N1CCOC(CCN2CCC(c3ccccc3)CC2)(c2ccc(Cl)c(Cl)c2)C1 (stereo not given) | 63% (active) | 4% | 2 | 89% (active) | inactive | inactive | inactive | inactive |
| COc1ccc(NC(=O)c2ccc(Br)c(C)c2)cc1N1CCN(CCCc2c[nH]c3ccccc23)CC1 | 64% (active) | 21% | 0 | 102% (active) | inactive | inactive | inactive | inactive |

| Compound | growth inhibition [1] | inhibition [2] | inhibition [3] [%] | growth inhibition [4] | outcome [5] | outcome [6] | outcome [7] | outcome [8] |
| --- | --- | --- | --- | --- | --- | --- | --- | --- |
| CCc1cn2c3c(cc(C(=O)N[C@@H](Cc4ccccc4)[C@H](O)CNC4CCOCC4)cc13)N(CC(F)(F)F)S(=O)(=O)CC2 | 98% (active) | 4% | -2 | 98% (active) | inactive | inactive | inactive | inactive |
| COc1ccc(Cn2ncc3c4c(N)nc(N)nc4ccc32)cc1OC | 95% (active) | 68% (active) | 3 | 94% (active) | inactive | inactive | inactive | inactive |
| CC1(C)CCC(C)(C)c2c1ccc(C1CCN(CCCCNC(=O)c3ccc(-c4ccc(C#N)cc4)cc3)CC1)c2OCC(N)=O | 100% (active) | 99% (active) | -3 | 102% (active) | inactive | inactive | inactive | inactive |
| O=C(C=Cc1ccc(F)cc1)NC1CCC(CCN2CCc3ccc(-c4cnccn4)cc3CC2)CC1 (stereo not given) | 65% (active) | 32% | 1 | 99% (active) | inactive | inactive | inactive | inactive |
| CC(C)CN(C)c1ncnc2c1nc(-c1cncc(C#N)c1)n2CCNCc1ccccc1 | 2% | 4% | 0 | 86% (active) | inactive | inactive | inactive | inactive |
| Cc1cc(Nc2ccccc2)nc(Nc2ccccc2C)n1 | 27% | 8% | 5 | 85% (active) | inactive | inactive | inactive | inactive |
| CNC(=O)c1ccc2nc(C3CC3)n(CC3CCN(S(=O)(=O)c4cccc(Cl)c4)CC3)c2c1 | 100% (active) | -6% | 3 | 100% (active) | inactive | inactive | inactive | inactive |
| COc1ccc(-c2ccc(NC(=O)c3ccc(F)cc3)cc2)cc1CN1CCCN(C)CC1 | 35% | 29% | -2 | 98% (active) | inactive | inactive | inactive | inactive |
| CC1(C)N=C(N)N=C(N)N1c1ccc([N+](=O)[O-])cc1 | 1% | 3% | -3 | 93% (active) | inactive | inactive | inactive | inactive |
| COc1cc(Cc2cnc(N)nc2N)cc(OCCn2ccccc2=O)c1OC | -3% | 4% | 2 | 97% (active) | inactive | inactive | inactive | inactive |
| O=C(NCc1cc2c(cc1Cl)OCO2)c1ccc(CNC2CCN(Cc3ccccc3)CC2)cc1 | 47% | 11% | -3 | 100% (active) | inactive | inactive | inactive | inactive |
| CN(C)c1ccc(-c2csc(C(=O)NC3CCN(Cc4ccc(C(C)(C)C)cc4)C3)c2)cc1 (stereo not given) | 50% (active) | 26% | -1 | 99% (active) | inactive | inactive | inactive | inactive |
| NC(=NC1CC1)c1ccc2nc(CCCCCc3nc4ccc(C(N)=NC5CC5)cc4[nH]3)[nH]c2c1 | 72% (active) | -3% | 2 | 89% (active) | inactive | inactive | inactive | inactive |
| COc1ccc(-c2nc(NC(=O)CSc3ccccc3)sc2C)cc1 | 31% | 6% | 2 | 94% (active) | inactive | inactive | inactive | inactive |
| Cc1cccc2[nH]c(-c3ccc(-c4cccc(CN5CCCC(N)C5)c4)s3)nc12 (stereo not given) | 94% (active) | 17% | 4 | 100% (active) | inactive | inactive | inactive | inactive |
| O=C(C=Cc1ccc(Cl)c(Cl)c1)NCCCCCN1CCCC(CCCNC(=O)/C=C/c2ccccc2)C1 (stereo not given) | 12% | 92% (active) | -4 | 98% (active) | inactive | inactive | inactive | inactive |
| CCCCN(CCCC)C(=NCCCCCCN=C(/N=C(/N)Nc1ccc(Cl)cc1)N(CCCC)CCCC)/N=C(/N)Nc1ccc(Cl)cc1 | 72% (active) | -1% | -5 | 81% (active) | inactive | inactive | inactive | inactive |
| O=C(Cc1cccc(O)c1)NCC(Cc1ccc(O)cc1)c1ccccc1 (stereo not given) | 97% (active) | -1% | 3 | 91% (active) | inactive | inactive | inactive | inactive |
| Cc1nc(N)nc(N)c1OCc1cccc2c1ccc1ccccc12 | 16% | 54% (active) | 1 | 95% (active) | inactive | inactive | inactive | inactive |
| Cc1[nH]c(C)c(-c2ccc(-c3ccc(OC(F)(F)F)cc3)cc2)c(=O)c1Cl | 97% (active) | 24% | 1 | 98% (active) | inactive | inactive | inactive | inactive |
